From PubChem BioAssay (NCATS) come the findings set out here.

Results filed as inconclusive are left out. Where a call stands in place of a potency, no number is given. The source made the active and inactive calls. Calls come from the whole dose curve; as a rule, active = well fitted cell-killing curve with a large enough effect; inconclusive = small, poorly fitted or top-dose-only effect; inactive = flat fitted curve, though single readings scatter.

The assay can be described thus: Cellular viability qHTS for adrenocortical cancer (ACC) cell line NCI-H295R (AID 1963990). Note: nearly all actives have a fitted effect of over 60% in size. As to conditions: CellTiter-Glo ATP luminescence, 48 h; series mostly up to 46.1 µM. The text has this:
PI: Naris Nilubol, MD Surgical Oncology Program, National Cancer Institute (NCI) National Institute of Health (NIH), Bethesda, Maryland Adrenocortical cancer (ACC) is a rare malignancy with poor survival outcomes and few treatment options. Currently, mitotane is the only FDA-approved therapy for ACC. Although adjuvant radiation therapy is rarely utilized, it has the potential to improve survival in select cases. Through a quantitative high-throughput drug screen (qHTS), we identified auranofin (AF), a thioredoxin reductase (TXNRD) inhibitor, as a promising candidate drug. This study aims to evaluate whether AF can enhance the efficacy of radiation therapy in the treatment of ACC. Two human ACC cell lines, SW-13 and NCI-H295R, were screened using the National Center for Advancing Translational Sciences (NCATS) Pharmaceutical Collection (NPC) and the Mechanism Interrogation PlatE (MIPE) library (~4,991 compounds). CellTiter-Glo (Cat # G7570, Promega, Madison, WI) was utilized to measure cell viability. Described herein are the results of the corresponding viability assay.
PROTOCOL TABLE (as described by Inglese J, Shamu CE and Guy RK. 2007) SEQUENCE No. (e.g., 1, 2, 3, etc.); […] (e.g., Cells, Incubation, Reagent, etc.); VALUE; DESCRIPTION. 1; Cells; 5 uL; white, solid-bottom, 1536-well tissue-culture treated plates. 2; Time; overnight culture at 37C with 5% CO2. 3; Compounds and control; 23 nL; Kalypsis pin tool (Wako USA) equipped with a 1536-well pin head to transfer to the assay plates. 4; Time; 48 hours; 37C with 5% CO2. 5; Reagent; 4 uL; CellTiter-Glo luminescent substrate mix. 6; Time; 20 min at room temperature. 7; Detection; Luminescence; ViewLux plate reader NOTES (numbers refer to Sequence numbers above) 1. NCI-H295R cells were harvested from a T175 flask and resuspended in ITS-supplemented DMEM serum-free medium at a concentration of 300 000 cells/mL. Then 5 uL of resuspended cells were dispensed into each well of white, solid-bottom, 1536-well tissue-culture-treated plates using a multidrop combi dispenser. The plates were covered with stainless steel gasket lids. 2-3. The plates were cultured overnight at 37C with 5% CO2. Twenty-three nL of compounds (eight selected concentrations from the NPC / MIPE) or positive control (10 mM stock of bortezomib) in DMSO was transferred to each well of the assay plate using a pin tool (Kalypsys, San Diego, CA, USA). The final concentration of the compounds in the 5 uL assay volume ranged from 0.5 nM to 46 uM. 4-6. After 48 hours of incubation at 37C and 5% CO2, 4 uL of CellTilter-Glo luminescent substrate mix (Promega, Madison, WI, USA) was added to each well. Then the plates were incubated for 20 minutes at room temperature. 7. After incubation, luminescence was measured using a ViewLux plate reader (PerkinElmer, Waltham, MA, USA) with a clear filter was used to measure the number of metabolically competent cells. To determine compound activity in the qHTS assay, the titration-response data for each sample was plotted and modeled by a four-parameter logistic fit yielding IC50 and efficacy (maximal response) values. Raw plate reads for each titration point were normalized relative to positive control ([…], 100% inhibition) and DMSO-only wells (basal, 0%). REFERENCES: Inglese J, Shamu CE and Guy RK, Reporting data from high throughput screening of small molecule libraries, Nature Chemical Biology, 2007, 3(8): 438-441. doi.org/10.1038/nchembio0807-438.
A general note: In qHTS, concentration-response curves come from the screen itself.
In the case of `CC(/C=C1\SC(=S)N(CC(=O)O)C1=O)=C\c1ccccc1`, the Potency entry was “inactive”.
As for `C[C@@H]1CN(Cc2ccc(F)cc2)[C@@H](C)CN1C(=O)c1cc2c(C(=O)C(=O)N(C)C)cn(C)c2cc1Cl`, the Potency entry is “inactive”.
The same measure for `CCOCOC[C@H](C[C@H](C)C(=O)NO)NC(=O)c1ccc(Oc2ccccc2)cc1`: “inactive”; for `CCC(C)(Oc1ccc(C2(c3ccc(OC(C)(CC)C(=O)O)cc3)CCCCC2)cc1)C(=O)O` (stereo not given): “inactive”.
Regarding `CCOC(=O)n1ccn(C)c1=S`, the Potency entry is “inactive”.
`C[C@H](CN(C)C)Oc1nc(Nc2cc3cccc(Cl)c3cn2)cnc1C#N`: the Potency was 2.24 µM (active).
The same measure for `COc1cc(N)c(Cl)cc1C(=O)NC1CCN(Cc2ccccc2)CC1`: “inactive”; for `CCc1cc(-c2n[nH]c(C)c2-c2ccc3c(c2)OCCO3)c(O)cc1O`: 15.8 µM (active).
For `CC(C)C[C@H](NC(=O)[C@@H](NC(=O)c1cccc(-c2ccccc2)n1)[C@@H](C)O)B(O)O` the value was 0.18 µM (active); for `CN[C@@H](C)C(=O)N[C@H]1CCCC[C@H]2CC[C@@H](C(=O)N[C@@H](c3ccccc3)c3cn(CCCCc4ccc(CCCCn5cc([C@@H](NC(=O)[C@@H]6CC[C@@H]7CCCC[C@H](NC(=O)[C@H](C)NC)C(=O)N76)c6ccccc6)nn5)cc4)nn3)N2C1=O`, “inactive”.
The same measure for `NC(=O)N/N=C/c1ccc([N+](=O)[O-])o1`: 8.91 µM (active); for `CC(=O)c1cnc2ccc(-c3cc(Cl)c(O)c(Cl)c3)nc2c1NC1CCC(CN(C)C)CC1` (stereo not given): 0.212 µM (active).
As for `CN(C)c1ccc(C(=O)NCCCCCCC(=O)NO)cc1`, the Potency is 1.41 µM (active).
For `NCc1ccc(OCCCc2sc(-c3ccc4c(c3)/C(=N/Nc3nc5ccccc5s3)CCC4)nc2C(=O)O)cc1` the value was “inactive”.
For `O=c1ncn2nc(Sc3ccc(F)cc3F)ccc2c1-c1c(Cl)cccc1Cl` the value was “inactive”.
For `Cc1ccc(S(=O)(=O)OCC(=O)Nc2ccc(C(=O)O)c(O)c2)cc1` the value was “inactive”; for `Cc1ccn(-c2ccc(-c3ncco3)cc2)c(=O)c1-c1ccc2nc(N)ncc2c1`, “inactive”.
For the compound `COc1cc(C(=S)N2CCOCC2)cc(OC)c1OC`, the Potency entry is “inactive”.
As to `Cc1ccccc1C(=O)Nc1ccc(C(=O)N2CCCC(O)c3cc(Cl)ccc32)c(C)c1` (stereo not given), the Potency was 16.4 µM (active).
For `O=C(Nc1ccc(F)c(C(F)(F)F)c1)Nc1nnc(-c2ccncc2)s1` the value was “inactive”; for `CC1(C)CO[C@@H](CC(=O)O)CN1`, “inactive”; for `CCCCC(CC)COC(=O)c1ccccc1C(=O)O` (stereo not given), “inactive”.
The same measure for `COc1cc(OC)c(C(=O)CCCN2CCCC2)c(OC)c1`: “inactive”.
Turning to `Cn1cc[nH]c1=S`, the Potency entry is “inactive”.
For `COc1cc(OC)c(NC(=O)Nc2cc(C)on2)cc1Cl` the value was “inactive”; for `CCN(CC)CCNC(=O)COc1ccc(OC)cc1`, “inactive”.
The same measure for `O=C1CCCC(=O)C1C(=O)c1ccc(C(F)(F)F)cc1[N+](=O)[O-]`: “inactive”; for `C[C@H]1C[C@H]2[C@@H]3CCC4=CC(=O)C=C[C@]4(C)[C@H]3C(=O)C[C@]2(C)[C@@]1(O)C(=O)CO`: “inactive”.
The same measure for `COc1ccc(-n2nc(C(N)=O)c3c2C(=O)N(c2ccc(N4CCCCC4=O)cc2)CC3)cc1`: “inactive”; for `CC(C)(C)COc1ccc(-n2cc(C(=O)O)cn2)cc1C#N`: “inactive”; for `Nc1c2c(nc3c1CCC3)CCCC2`: “inactive”.
With `CCn1cc(C(=O)O)c(=O)c2cnc(N3CCNCC3)nc21`, the Potency result is “inactive”.
For `COc1ccc(-c2oc3c(CC=C(C)C)c(OC4O[C@H](CO)[C@@H](O)[C@H](O)[C@H]4O)cc(O)c3c(=O)c2OC2O[C@@H](C)[C@H](O)[C@@H](O)[C@H]2O)cc1` (stereo not given in full) the value was “inactive”; for `CC(COc1ccccc1)N(CCCl)Cc1ccccc1` (stereo not given), “inactive”.
For `C[n+]1ccccc1/C=N/O` the value was “inactive”.
The same measure for `CN(C)CCCN1c2ccccc2Sc2ccc(Cl)cc21`: 18.4 µM (active).
For the compound `COc1ccnc(CS(=O)c2nc3ccc(OC(F)F)cc3[nH]2)c1OC` (stereo not given), the Potency result was “inactive”.
With `CCOc1ccccc1N=Nc1c(C)[nH]n(-c2nc(-c3ccccc3)cs2)c1=O`, the Potency result was “inactive”.
For `Nc1nc(Nc2ccc3c(c2)CC[C@@H](N2CCCC2)CC3)nn1-c1cc2c(nn1)-c1ccccc1CCC2` the value was 10 µM (active).
`CCOC(=O)NNc1nncc2ccccc12`: the Potency entry was “inactive”.
